Laboratory results as given in PubChem BioAssay (NCATS).
Records with an inconclusive call do not appear. Calls of active or inactive are those of the source. Unless noted, calls come from the whole dose curve; as a rule, active = well fitted curve in the direction sought with a large enough effect; inconclusive = small, poorly fitted or top-dose-only effect, or another doubt; inactive = no such curve, though single readings can be large; an effect the other way counts as inactive or inconclusive.

Each molecule was assayed against Glucocorticoid receptor (Homo sapiens) (UniProt P04150) (assay: GR-EFC Redistribution (AID 451; calls by dose curve; note: potency is the fitted concentration of half-maximal effect)). Conditions: CHO-K1 GR-EFC translocation, beta-gal luminescence, 2 h.
Chain of Glucocorticoid receptor (Homo sapiens) (P04150 whole entry, looked up, the tested form may be a part): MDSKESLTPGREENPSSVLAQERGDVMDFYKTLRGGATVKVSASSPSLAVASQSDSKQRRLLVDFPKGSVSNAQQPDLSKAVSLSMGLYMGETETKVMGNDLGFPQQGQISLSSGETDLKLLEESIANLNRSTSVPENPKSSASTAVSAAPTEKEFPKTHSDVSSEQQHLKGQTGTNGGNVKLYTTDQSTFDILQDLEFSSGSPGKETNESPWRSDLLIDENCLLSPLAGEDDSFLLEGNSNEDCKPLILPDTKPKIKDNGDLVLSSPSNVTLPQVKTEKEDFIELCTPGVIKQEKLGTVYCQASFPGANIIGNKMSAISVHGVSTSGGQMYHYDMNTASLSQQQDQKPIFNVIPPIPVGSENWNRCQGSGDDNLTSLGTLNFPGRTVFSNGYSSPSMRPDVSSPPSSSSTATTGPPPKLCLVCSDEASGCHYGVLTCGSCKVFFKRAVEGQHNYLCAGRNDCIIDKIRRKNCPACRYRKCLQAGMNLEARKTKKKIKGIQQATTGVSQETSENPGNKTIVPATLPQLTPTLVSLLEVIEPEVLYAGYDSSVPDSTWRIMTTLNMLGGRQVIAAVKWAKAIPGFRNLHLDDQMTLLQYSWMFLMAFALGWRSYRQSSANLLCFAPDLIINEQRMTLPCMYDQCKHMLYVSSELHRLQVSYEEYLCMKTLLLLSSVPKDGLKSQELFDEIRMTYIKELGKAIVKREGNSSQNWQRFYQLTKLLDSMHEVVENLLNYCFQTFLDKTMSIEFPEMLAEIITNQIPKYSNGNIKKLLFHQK
Summary of the method: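 CHO-K1 cells stably expressing nuclear-localized β-gal enzyme acceptor and GR fused C-terminally to the enzyme donor fragment; ligand-driven nuclear translocation restores β-gal by complementation. Compounds titrated up to 46 uM final, 2 h at 37 °C; luminescence read.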
For `COc1cccc(Nc2ncc3nc(-c4cc(F)cc(F)c4)c(=O)n(CCC#N)c3n2)c1`, the Potency was > 46 µM (inactive).
`CN(C)c1ncc2nc(CCc3ccccc3)c(=O)n(-c3ccccc3)c2n1` was tested, and the Potency was > 46 µM (inactive).
For `CCNc1ncc2nc(-c3cccs3)c(=O)n(CCC#N)c2n1`, the Potency was > 46 µM (inactive).
In the case of `CC(=O)N1CCC2(CCCN(c3ccc(-c4ccccc4)cc3)C2)CC1`, the Potency is reported as > 46 µM (inactive).
`COc1cccc(Nc2ncc3nc(-c4ccc(F)cc4)c(=O)n(CCC#N)c3n2)c1` was tested, and the Potency was > 46 µM (inactive).

Each molecule was assayed against Mitogen-activated protein kinase 10 (Mus musculus) (UniProt Q61831) (assay: JNK3 AlphaScreen Assay (AID 530; active = well fitted curve in either direction with a large enough effect, not every such curve was filed as active;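 note: kinase came from lysate of stimulated human HepG2 cells; signal reports phosphorylation of biotinylated GST-cJun 1-79 at Ser73 with 10 µM ATP; % is set by controls: 0 for no effect and ±100 for the full control effect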)). Conditions: JNK3 lysate, c-Jun phosphorylation; series mostly up to 57.1 µM; activity change, negative = inhibition: at the top concentration.
Summary of the method: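 Inhibitors reduce antibody binding to phosphorylated biotin-cJun, lowering AlphaScreen luminescence. Lysates from HepG2 cells pre-activated by IL-1beta plus TNF-alpha supplied JNK3; compounds were titrated.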
For `COc1cccc(Nc2ncc3nc(-c4cc(F)cc(F)c4)c(=O)n(CCC#N)c3n2)c1`, the “activity change, negative = inhibition” value was -14.8% (inactive).
`CN(C)c1ncc2nc(CCc3ccccc3)c(=O)n(-c3ccccc3)c2n1` was tested, and the “activity change, negative = inhibition” value was 22.2% (inactive).
With `CCNc1ncc2nc(-c3cccs3)c(=O)n(CCC#N)c2n1` the “activity change, negative = inhibition” value was 23.2% (inactive).
In the case of `CC(=O)N1CCC2(CCCN(c3ccc(-c4ccccc4)cc3)C2)CC1`, the “activity change, negative = inhibition” value is reported as -25.4% (inactive).
For `COc1cccc(Nc2ncc3nc(-c4ccc(F)cc4)c(=O)n(CCC#N)c3n2)c1`, the “activity change, negative = inhibition” value was 1.38% (inactive).

What follows are molecules tested against 3',5'-cyclic-AMP phosphodiesterase 4B (Homo sapiens) (UniProt Q07343) (assay: qHTS Assay for Inhibitors of PDE-IV (AID 607; active = well fitted activation curve with a large enough effect in the main read-out, with a control signal flat, not every such curve was filed as active; note: % of control where 0% means no effect)). Conditions: HEK293 ACTOne CNG channel cells, membrane potential fluorescence; series mostly up to 22.9 µM; activation (PDE inhibition): at the top concentration.
Chain of 3',5'-cyclic-AMP phosphodiesterase 4B (Homo sapiens) (Q07343 whole entry, looked up): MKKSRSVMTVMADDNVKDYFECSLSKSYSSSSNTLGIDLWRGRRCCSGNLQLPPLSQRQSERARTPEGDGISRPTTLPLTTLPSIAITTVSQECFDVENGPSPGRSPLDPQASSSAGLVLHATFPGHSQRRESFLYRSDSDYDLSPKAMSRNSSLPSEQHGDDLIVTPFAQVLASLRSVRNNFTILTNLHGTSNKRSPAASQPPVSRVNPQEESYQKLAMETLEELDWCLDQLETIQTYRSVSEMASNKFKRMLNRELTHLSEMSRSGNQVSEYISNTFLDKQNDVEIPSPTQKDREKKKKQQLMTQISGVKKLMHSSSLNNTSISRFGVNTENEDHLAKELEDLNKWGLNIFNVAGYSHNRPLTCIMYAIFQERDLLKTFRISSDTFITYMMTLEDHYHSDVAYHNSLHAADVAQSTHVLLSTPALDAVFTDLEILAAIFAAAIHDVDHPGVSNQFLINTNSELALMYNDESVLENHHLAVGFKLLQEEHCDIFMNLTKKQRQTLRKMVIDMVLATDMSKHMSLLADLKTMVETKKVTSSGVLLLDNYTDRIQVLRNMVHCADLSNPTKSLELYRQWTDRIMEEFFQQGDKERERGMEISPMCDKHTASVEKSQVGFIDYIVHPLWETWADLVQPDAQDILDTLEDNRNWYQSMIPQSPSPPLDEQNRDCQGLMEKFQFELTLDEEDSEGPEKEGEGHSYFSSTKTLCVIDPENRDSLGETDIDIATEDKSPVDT
Summary of the method: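 HEK293 ACTOne cells with CNG channel (1000/well), endogenous PDE4; membrane potential dye, compounds up to 22.9 uM final. Fluorescence Ex 535/Em 590; RO 20-1724 (100 uM final) as reference.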
For `COc1cccc(Nc2ncc3nc(-c4cc(F)cc(F)c4)c(=O)n(CCC#N)c3n2)c1`, the “activation (PDE inhibition)” value was -4.78% (inactive).
`CC(=O)N1CCC2(CCCN(c3ccc(-c4ccccc4)cc3)C2)CC1` was tested, and the “activation (PDE inhibition)” value was -16.6% (inactive).
`COc1cccc(Nc2ncc3nc(-c4ccc(F)cc4)c(=O)n(CCC#N)c3n2)c1` was tested, and the “activation (PDE inhibition)” value was 2.75% (inactive).

The molecules below were run against Cytochrome P450 3A4 (Homo sapiens) (UniProt P08684) (assay: qHTS Assay for Inhibitors and Substrates of Cytochrome P450 3A4 (AID 884; note: potency is the fitted concentration of half-maximal effect; nearly all actives have a fitted effect of over 50% in size)). Conditions: recombinant CYP3A4, Luciferin-PPXE luminescence; series mostly up to 57.1 µM; activity change, negative = inhibition: at the top concentration.
Chain of Cytochrome P450 3A4 (Homo sapiens) (P08684 whole entry, looked up): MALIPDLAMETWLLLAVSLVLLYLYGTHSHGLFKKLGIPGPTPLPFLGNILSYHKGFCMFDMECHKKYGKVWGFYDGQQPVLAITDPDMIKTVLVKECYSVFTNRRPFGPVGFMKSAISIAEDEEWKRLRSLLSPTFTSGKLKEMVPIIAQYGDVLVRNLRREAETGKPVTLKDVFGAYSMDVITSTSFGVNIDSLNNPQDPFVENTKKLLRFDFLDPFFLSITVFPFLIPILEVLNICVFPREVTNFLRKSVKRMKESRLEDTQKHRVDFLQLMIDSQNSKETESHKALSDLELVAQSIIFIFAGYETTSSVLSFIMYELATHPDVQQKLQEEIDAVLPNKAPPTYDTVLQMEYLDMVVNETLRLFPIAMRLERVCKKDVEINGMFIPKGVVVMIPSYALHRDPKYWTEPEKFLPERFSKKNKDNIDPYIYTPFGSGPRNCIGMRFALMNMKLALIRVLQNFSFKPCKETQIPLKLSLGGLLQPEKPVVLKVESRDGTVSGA
Summary of the method: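 20 nM human CYP3A4 with 25 uM Luciferin-PPXE (at KM) in 200 mM KPO4, preincubated 10 min with compound; NADPH regeneration started a 60 min RT reaction. Luciferin detected by luminescence, normalized to 57 uM ketoconazole as full inhibition.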
`CN(C)c1ncc2nc(CCc3ccccc3)c(=O)n(-c3ccccc3)c2n1` was tested, and the Potency was 6.31 µM (active).
With `CCNc1ncc2nc(-c3cccs3)c(=O)n(CCC#N)c2n1` the Potency was 6.31 µM (active).
For `COc1cccc(Nc2ncc3nc(-c4ccc(F)cc4)c(=O)n(CCC#N)c3n2)c1`, the Potency was 3.16 µM (active).

These molecules were tested against Cytochrome P450 3A4 (Homo sapiens) (UniProt P08684) (assay: qHTS Assay for Activators of Cytochrome P450 3A4 (AID 885; note: nearly all actives have a fitted effect of over 65% in size)). Conditions: recombinant CYP3A4, Luciferin-PPXE luminescence, 60 min; series mostly up to 57.1 µM; activity change, positive = activation: at the top concentration.
Summary of the method: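 Human CYP3A4 (20 nM) with Luciferin-PPXE at 25 uM (its KM) in 200 mM KPO4; 10 min compound preincubation, then NADPH regeneration and 60 min reaction at RT. Luciferin read by luminescence; normalized to 57 uM ketoconazole full inhibition.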
In the case of `COc1cccc(Nc2ncc3nc(-c4cc(F)cc(F)c4)c(=O)n(CCC#N)c3n2)c1`, the “activity change, positive = activation” value is reported as -64.4% (inactive).
With `CN(C)c1ncc2nc(CCc3ccccc3)c(=O)n(-c3ccccc3)c2n1` the “activity change, positive = activation” value was -65.3% (inactive).
For `CCNc1ncc2nc(-c3cccs3)c(=O)n(CCC#N)c2n1`, the “activity change, positive = activation” value was -62.5% (inactive).
For `COc1cccc(Nc2ncc3nc(-c4ccc(F)cc4)c(=O)n(CCC#N)c3n2)c1`, the “activity change, positive = activation” value was -88.5% (inactive).

What follows are molecules tested against Tumor susceptibility gene 101 protein (Homo sapiens) (UniProt Q99816) (assay: qHTS Assay for Iinhibitors of HIV-1 Budding by Blocking the Interaction of PTAP/TSG101: Hit Validation (AID 651600; note: nearly all actives have a fitted effect of over 70% in size; note: potency is the fitted concentration of half-maximal effect; for activity change, negative = inhibition: % is set by controls: 0 for no effect and ±100 for the full control effect)). Conditions: PTAP peptide/TSG101 UEV interaction, biochemical assay; series mostly up to 57.5 µM; activity change, negative = inhibition: at the top concentration.
Chain of Tumor susceptibility gene 101 protein (Homo sapiens) (Q99816 whole entry, looked up): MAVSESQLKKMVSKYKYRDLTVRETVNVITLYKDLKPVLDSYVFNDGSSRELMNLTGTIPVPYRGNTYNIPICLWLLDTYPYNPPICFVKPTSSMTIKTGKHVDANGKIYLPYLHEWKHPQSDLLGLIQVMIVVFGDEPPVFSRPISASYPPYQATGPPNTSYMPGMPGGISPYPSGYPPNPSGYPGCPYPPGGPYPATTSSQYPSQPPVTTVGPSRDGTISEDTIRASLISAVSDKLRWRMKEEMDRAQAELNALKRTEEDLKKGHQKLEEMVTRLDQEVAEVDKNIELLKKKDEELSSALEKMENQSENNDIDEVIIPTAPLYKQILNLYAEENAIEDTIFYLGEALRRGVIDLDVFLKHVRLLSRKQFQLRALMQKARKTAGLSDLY
Summary of the method: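 Measuring PTAP–Tsg101 interaction by FP: protein at 10 uM and fluorescent peptide at 50 nM (final), buffer 10 mM HEPES pH 7.5 with 0.15 M NaCl, 3 mM EDTA, 0.1 mM TCEP, 0.01% Tween 20; 20 min incubation, r.t.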
`O=c1c(/C=C(\O)c2ccccc2)nc2ccccc2n1-c1ccccc1` was tested, and the Potency was 16.3 µM (active).
For `Cc1cc(/C=C2\SC(=S)N(Cc3ccco3)C2=O)c(C)n1-c1cccnc1`, the Potency was 25.9 µM (active).
In the case of `COc1cccc(/C(O)=C/c2nc3ccc(C(=O)NCCc4ccc(Cl)cc4)cc3[nH]c2=O)c1`, the “activity change, negative = inhibition” value is reported as -2.91% (inactive).
With `Cc1c2ccccc2nc2c(F)c(NCCO)c(F)c(F)c12` the Potency was 8.19 µM (active).
For `c1ccc(-c2cnn3c(-c4ccccc4)c(-c4ccccc4)nc3n2)cc1`, the “activity change, negative = inhibition” value was -69.3% (inactive).
`O=C(OCCN1C(=O)c2cccc3c(N4CCOCC4)ccc(c23)C1=O)c1ccc(Cl)cc1Cl` was tested, and the Potency was 4.61 µM (active).

The molecules below were run against Rap guanine nucleotide exchange factor 3 (Homo sapiens) (UniProt O95398) (assay: Confirmatory qHTS for antagonist of cAMP-regulated guanine nucleotide exchange factor 3 (EPAC1) (AID 1645880; note: nearly all actives have a fitted effect of over 55% in size; note: potency is the fitted concentration of half-maximal effect;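 for activity, negative = inhibition: plate controls were DMSO only for no effect and full effect of the ATA control for full effect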)). Conditions: EPAC1 Rap1B-BODIPY-GDP exchange, fluorescence; activity, negative = inhibition: at 115 µM (top of the series).
Chain of Rap guanine nucleotide exchange factor 3 (Homo sapiens) (O95398 whole entry, looked up): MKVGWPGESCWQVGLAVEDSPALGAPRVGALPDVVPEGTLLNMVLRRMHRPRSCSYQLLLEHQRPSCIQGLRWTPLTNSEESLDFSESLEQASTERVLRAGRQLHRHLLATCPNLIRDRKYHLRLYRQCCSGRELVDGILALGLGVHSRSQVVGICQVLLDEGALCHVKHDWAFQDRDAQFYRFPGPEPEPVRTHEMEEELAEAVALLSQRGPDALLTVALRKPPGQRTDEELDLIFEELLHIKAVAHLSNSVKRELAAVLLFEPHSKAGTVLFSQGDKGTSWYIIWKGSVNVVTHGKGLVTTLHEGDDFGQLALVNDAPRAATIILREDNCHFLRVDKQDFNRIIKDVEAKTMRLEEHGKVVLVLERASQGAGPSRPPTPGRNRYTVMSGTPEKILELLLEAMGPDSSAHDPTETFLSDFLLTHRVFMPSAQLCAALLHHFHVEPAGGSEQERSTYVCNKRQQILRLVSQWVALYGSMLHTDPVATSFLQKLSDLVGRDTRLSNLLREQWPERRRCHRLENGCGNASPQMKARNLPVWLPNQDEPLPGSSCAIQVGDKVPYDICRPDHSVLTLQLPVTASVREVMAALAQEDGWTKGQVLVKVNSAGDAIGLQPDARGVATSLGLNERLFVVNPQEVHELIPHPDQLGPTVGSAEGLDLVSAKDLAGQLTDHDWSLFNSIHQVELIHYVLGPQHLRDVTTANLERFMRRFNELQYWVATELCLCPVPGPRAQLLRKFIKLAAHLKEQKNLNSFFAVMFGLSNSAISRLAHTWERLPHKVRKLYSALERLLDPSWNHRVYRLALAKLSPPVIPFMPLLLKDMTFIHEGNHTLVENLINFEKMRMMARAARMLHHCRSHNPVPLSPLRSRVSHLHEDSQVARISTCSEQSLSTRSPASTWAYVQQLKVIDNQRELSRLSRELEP
Summary of the method: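 Nucleotide exchange uses 100 nM EPAC1, 250 nM RAP1B-BODIPY-GDP and 50 uM GDP, with compounds in a concentration-titration series. After 5 min at room temperature, fluorescence (480 nm ex/540 nm em) is read every 5 min for 30 min. Data are normalized to control ATA and DMSO.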
For `COC(=O)c1cc2ccccc2n1S(=O)(=O)c1ccccc1`, the “activity, negative = inhibition” value was -12.5% (inactive).
With `O=c1c(/C=C(\O)c2ccccc2)nc2ccccc2n1-c1ccccc1` the “activity, negative = inhibition” value was 44.5% (inactive).
For `CCOCCCNc1nc2c(C)cccn2c(=O)c1/C=C1\SC(=S)N(CC(C)C)C1=O`, the “activity, negative = inhibition” value was -12% (inactive).
With `Fc1ccc(Nc2cncc(-c3ccsc3)c2)cc1Cl` the Potency was 75.7 µM (active).
`O=C1OC(c2ccccc2)(c2ccccc2)c2ccccc21` was tested, and the “activity, negative = inhibition” value was -14.4% (inactive).
In the case of `CCCCN1C(=O)/C(=C/C=C2/CC(C)(C)CN2C)SC1=S`, the “activity, negative = inhibition” value is reported as 9.26% (inactive).
With `Cc1cc(/C=C2\SC(=S)N(Cc3ccco3)C2=O)c(C)n1-c1cccnc1` the “activity, negative = inhibition” value was 44.1% (inactive).
In the case of `COc1cccc(/C(O)=C/c2nc3ccc(C(=O)NCCc4ccc(Cl)cc4)cc3[nH]c2=O)c1`, the “activity, negative = inhibition” value is reported as 5.57% (inactive).
With `Cc1c2ccccc2nc2c(F)c(NCCO)c(F)c(F)c12` the “activity, negative = inhibition” value was -32.9% (inactive).
`COc1cccc(Nc2ncc3nc(-c4cc(F)cc(F)c4)c(=O)n(CCC#N)c3n2)c1` was tested, and the “activity, negative = inhibition” value was 24.6% (inactive).
With `Cc1ccc2c(c1)N(Cc1cccc(F)c1)C(=O)C(C)O2` (stereo unspecified) the “activity, negative = inhibition” value was -13.8% (inactive).
For `CN1CC=C2C(C#N)=C(N)C(C#N)(C#N)C(c3ccsc3)C2C1` (stereo unspecified), the “activity, negative = inhibition” value was -0.162% (inactive).
For `CCOc1ccc(S(=O)(=O)Nc2cc(SCC(=O)O)c(O)c3ccccc23)cc1`, the Potency was 67.5 µM (active).
`CN1c2ccccc2C(C)(C)C12C=Nc1c(cc(N3CCOCC3)c3ccccc13)O2` (stereo unspecified) was tested, and the “activity, negative = inhibition” value was -20% (inactive).
In the case of `CC[n+]1c(/C=C/C=C/N(C(C)=O)c2ccccc2)sc2ccccc21`, the Potency is reported as 84.9 µM (active).
`O=[N+]([O-])/C=C/c1cn(Cc2ccc(Cl)cc2)c2ccccc12` was tested, and the “activity, negative = inhibition” value was -36.3% (inactive).
In the case of `Cc1cccc(N2CCCC2=Nc2ccc(Br)cc2C#N)c1`, the “activity, negative = inhibition” value is reported as -21.1% (inactive).
With `c1ccc(Oc2nc(-c3cccnc3)nc3ccccc23)cc1` the “activity, negative = inhibition” value was -22.2% (inactive).
For `CN(C)c1ncc2nc(CCc3ccccc3)c(=O)n(-c3ccccc3)c2n1`, the “activity, negative = inhibition” value was 9.04% (inactive).
In the case of `COc1cccc(Nc2nnc(-c3cc4ccc(O)cc4oc3=O)s2)c1`, the “activity, negative = inhibition” value is reported as -29.5% (inactive).
For `COc1cc2c3nnc(-c4ccc(F)cc4)c-3cn(Cc3cccc(C)c3)c2cc1OC`, the “activity, negative = inhibition” value was 30.2% (inactive).
`CCCCn1nnnc1C(c1cc2ccccc2o1)N1CCCCC1` (stereo unspecified) was tested, and the “activity, negative = inhibition” value was -21.1% (inactive).
`O=[N+]([O-])c1c(Nc2ccccn2)cc(Cl)c2nonc12` was tested, and the “activity, negative = inhibition” value was 54.2% (inactive).
`Cc1ccc(-c2nc(S(=O)(=O)c3ccc(C)cc3)c(N3CCOCC3)o2)cc1` was tested, and the “activity, negative = inhibition” value was -21.4% (inactive).
With `Cc1ccc2oc(=O)n(Cc3ccc(OC(C)C)cc3)c2c1` the “activity, negative = inhibition” value was -16.3% (inactive).
For `c1ccc(-c2cnn3c(-c4ccccc4)c(-c4ccccc4)nc3n2)cc1`, the “activity, negative = inhibition” value was 41.7% (inactive).
For `Cn1ccc(=Nc2ccc(NC(=O)c3ccc(N=c4ccn(C)c5ccc([N+](=O)[O-])cc45)cc3)cc2)cc1`, the Potency was 42.6 µM (active).
`CCOc1ccc(-c2nn(-c3ccccc3)cc2/C=C2\SC(=S)N(C3CCS(=O)(=O)C3)C2=O)cc1` (stereo unspecified) was tested, and the “activity, negative = inhibition” value was 18.3% (inactive).
`CCNc1ncc2nc(-c3cccs3)c(=O)n(CCC#N)c2n1` was tested, and the “activity, negative = inhibition” value was 9.59% (inactive).
With `CC(=O)N1CCC2(CCCN(c3ccc(-c4ccccc4)cc3)C2)CC1` the “activity, negative = inhibition” value was -8.66% (inactive).
With `O=C(O)c1ccc(COc2ccccc2/C=C2/NC(=O)N(c3cccc(Cl)c3)C2=O)cc1` the Potency was 37.9 µM (active).
With `CCOc1ccc(C(=O)CCc2nc3ccccc3s2)cc1` the “activity, negative = inhibition” value was -27.1% (inactive).
In the case of `COc1cccc(/C=N/NC(=O)c2[nH]nc3c2CCc2ccccc2-3)c1O`, the Potency is reported as 33.8 µM (active).
With `CC(C)(C)C1COc2ccccc2N1C(=O)c1ccccc1Cl` (stereo unspecified) the “activity, negative = inhibition” value was -21.7% (inactive).
In the case of `COC(=O)c1ccccc1-c1c2ccc(=N)cc-2oc2cc(N)ccc12`, the “activity, negative = inhibition” value is reported as -32.4% (inactive).
`Cc1ccc(CNC(=O)c2cccc3c2C(=O)c2ccc(N4CCC(C)CC4)cc2S3(=O)=O)cc1` was tested, and the “activity, negative = inhibition” value was 2.05% (inactive).
`C[n+]1ccc(/C=C/c2c[nH]c3ccccc23)cc1` was tested, and the “activity, negative = inhibition” value was 25.8% (inactive).
With `CN1CC=C2C(C#N)=C(N)C(C#N)(C#N)[C@H](c3cccc(Cl)c3)C2C1` (stereo partly specified) the “activity, negative = inhibition” value was -17.3% (inactive).
For `COc1cccc(Nc2ncc3nc(-c4ccc(F)cc4)c(=O)n(CCC#N)c3n2)c1`, the “activity, negative = inhibition” value was -8.32% (inactive).
`O=C(OCCN1C(=O)c2cccc3c(N4CCOCC4)ccc(c23)C1=O)c1ccc(Cl)cc1Cl` was tested, and the “activity, negative = inhibition” value was 205% (inactive).
